Screening data (PubChem BioAssay)
Most compounds without a hit are left out; they make up all but 1.1% or so of the library.
bovine MsrA act – bovine MsrA enzyme activators, primary screen, biochemical, absorbance, HTS; activation, % at 10.6 µM; Methionine sulfoxide reductase A (Bos taurus); purified bovine MsrA, absorbance read-out; 360,000 compounds, 0.3% hits; in the data active = activation above about 7.5%
PKA-R1A act – activators of PKA-R1A holoenzyme, primary screen, biochemical, fluorescence polarization, Cy5-IP20, bovine R1A, mouse PKAc | cAMP-dependent protein kinase type I-alpha regulatory subunit (Bos taurus) + … | PKA-R1A dissociation; scaled: DMSO 0%, 113 µM cGMP 100% | activation, % at 11.4 µM | 340,000 compounds, 0.083% hits;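 active = percent activation above the mean of all tested compounds plus 3 SD, cut at about 19% in these data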;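 also: higher means more PKAc released from R1A so a rise in polarization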
MsrA inhibitor – bovine MsrA enzyme inhibitors, primary screen, biochemical, absorbance, HTS; Methionine sulfoxide reductase A (Bos taurus); inhibition, % at 15.5 µM; 360,000 compounds, 0.75% hits; purified bovine MsrA, absorbance read-out; in the data active = inhibition above about 4.5%
PKA-R2B act – activators of PKA-R2B holoenzyme, primary screen, biochemical, fluorescence polarization, Cy5-IP20, human. cAMP-dependent protein kinase catalytic subunit beta (Homo sapiens) + cAMP-dependent …. 340,000 compounds, 0.079% hits. activation, % at 11.4 µM. PKA-R2B holoenzyme dissociation; R2B truncated from residue 108, S112A mutant; 0% DMSO only, 100% 113 µM cGMP;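 active = activation above a cutoff set at the mean over all compounds plus 3 SD, cut at about 18% in these data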;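 also: higher means more holoenzyme dissociation and a rise in polarization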
Target sequence (P31323 whole entry, looked up, other chains not shown, the tested form may be a part): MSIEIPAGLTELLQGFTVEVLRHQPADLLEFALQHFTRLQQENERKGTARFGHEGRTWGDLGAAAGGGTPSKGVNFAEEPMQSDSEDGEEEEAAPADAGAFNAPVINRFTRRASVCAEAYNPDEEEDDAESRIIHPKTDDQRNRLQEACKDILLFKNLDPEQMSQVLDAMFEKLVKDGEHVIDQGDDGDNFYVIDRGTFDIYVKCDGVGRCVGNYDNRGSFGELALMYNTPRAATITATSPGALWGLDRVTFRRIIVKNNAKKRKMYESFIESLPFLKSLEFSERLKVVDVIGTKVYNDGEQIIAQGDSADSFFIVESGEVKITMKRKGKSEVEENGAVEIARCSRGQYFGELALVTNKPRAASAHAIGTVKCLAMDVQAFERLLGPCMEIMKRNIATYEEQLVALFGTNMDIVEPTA
A number is an active result.

Screening CCCCn1nnnc1C(c1cc2ccccc2o1)N1CCN(C/C=C/c2ccccc2)CC1 (stereo unspecified) returned bovine MsrA act inactive and MsrA inhibitor inactive.
`COc1cc(OC)c2c(=O)c3c(C(=O)O)c(O)ccc3oc2c1` gave MsrA inhibitor inactive.
`COc1ccc(N2CCN(C(=O)c3cc(-c4ccc(F)cc4)[nH]c3C)CC2)cc1` gave bovine MsrA act inactive, PKA-R1A act inactive, MsrA inhibitor inactive and PKA-R2B act inactive.
For COC(=O)C1=C(C)N(Cc2ccccc2C(F)(F)F)C(=NCc2ccccc2)NC1c1cccc(C(F)(F)F)c1 (stereo unspecified) the results were MsrA inhibitor inactive.
For CCOC(=O)N1CCN(c2ccc([N+](=O)[O-])cc2F)CC1C (stereo unspecified) the results were bovine MsrA act inactive, PKA-R1A act inactive, MsrA inhibitor inactive and PKA-R2B act inactive.
For CCCc1nnc(NS(=O)(=O)c2ccc(C)cc2)o1 the results were bovine MsrA act inactive, PKA-R1A act inactive, MsrA inhibitor inactive and PKA-R2B act inactive.
`C[C@]12Cc3ccccc3C1CC1=N[C@@H](c3ccc(C(F)(F)F)cc3)O[C@@]13C[C@@H]2C(=O)N3C1CCN(Cc2ccccc2)CC1` (stereo partly specified) gave MsrA inhibitor inactive.
CCOC(=O)CSc1nc2sc3c(c2c(=O)n1-c1ccc(C)cc1)CCN(C)C3 was read as bovine MsrA act inactive, PKA-R1A act inactive, MsrA inhibitor 4.6 and PKA-R2B act inactive.
O=C(CCc1ccccc1)Nc1ccc(S(=O)(=O)NC2=NCCCCC2)cc1 was read as bovine MsrA act inactive, PKA-R1A act inactive, MsrA inhibitor inactive and PKA-R2B act inactive.
For CN(C)c1ccc(CN(C(=O)COc2ccc(F)cc2)C2CCS(=O)(=O)C2)cc1 (stereo unspecified) the results were bovine MsrA act 8.2, PKA-R1A act inactive and PKA-R2B act inactive.
CC(=O)c1ccc(-c2ccc(C(=O)N3CCC(C(N)=O)CC3)o2)cc1 was read as bovine MsrA act inactive, PKA-R1A act inactive, MsrA inhibitor 7.6 and PKA-R2B act inactive.
`CC(C)C[C@@H]1COc2cccc(NCCO)c2S(=O)(=O)N1` gave MsrA inhibitor inactive.
`CC(=O)COc1cc2c(-c3cc4ccccc4o3)cc(=O)oc2cc1C` gave bovine MsrA act inactive, PKA-R1A act inactive, MsrA inhibitor 7.1 and PKA-R2B act inactive.
CCCCNC(=S)N/N=C/c1ccc(C)s1 was read as bovine MsrA act inactive, PKA-R1A act inactive, MsrA inhibitor 4.7 and PKA-R2B act inactive.
`COc1cc(/C=C(\C#N)c2nnc(N3CCOCC3)n2-c2ccccc2)ccc1O` gave bovine MsrA act inactive, PKA-R1A act inactive, MsrA inhibitor 4.6 and PKA-R2B act inactive.
`CCCCNC(=O)C[C@H]1C[C@@]2(C(=O)OC)C(=C[C@H](COCc3ccccc3)O[C@@H]2C)N(Cc2ccc3c(c2)OCO3)C1=O` gave MsrA inhibitor inactive.
Screening O=S1(=O)CC(N2CCCC2)CN1Cc1cn(Cc2ccc(C(F)(F)F)cc2)nn1 (stereo unspecified) returned MsrA inhibitor inactive.
`CN(N=Nc1nc[nH]c1C(N)=O)C1CCCCC1` gave bovine MsrA act inactive and MsrA inhibitor 4.6.
O=C(N[C@H](C(=O)N1CCC[C@H]1C(=O)NC1CCCC1)C1CCCCC1)C1CC1 was read as MsrA inhibitor inactive.
Screening O=C(O)CCC(=O)N1CCN(c2ccc(C(=O)c3ccc(F)cc3)cc2)CC1 returned bovine MsrA act inactive, PKA-R1A act inactive, MsrA inhibitor 4.7 and PKA-R2B act inactive.
For CN(C)c1ccc(-c2nnc(-c3ccccc3F)o2)cc1 the results were bovine MsrA act inactive, PKA-R1A act inactive, MsrA inhibitor 4.6 and PKA-R2B act inactive.
`CCOC(=O)C1(C)CCN1C(=O)COc1ccccc1` (stereo unspecified) gave bovine MsrA act inactive and MsrA inhibitor inactive.
Screening CN1C(=O)NC(c2ccc(O)cc2)C(C(=O)c2cccs2)C1(O)C(F)(F)F (stereo unspecified) returned bovine MsrA act inactive, PKA-R1A act inactive, MsrA inhibitor 4.5 and PKA-R2B act inactive.
